This is a sample that favours compounds with a hit; in the whole collection about 5.7% have one here.
ClpP mod = qHTS Assay for Activators of ClpP; ATP-dependent Clp protease proteolytic subunit (Bacillus subtilis (strain 168)), P80244; purified B. subtilis ClpP, FRET peptide cleavage, 20 min; Potency, µM (top dose mostly 57.5 µM), without a hit: at the top dose activity change, negative = active; actives 1.9% (n = 340,000); AID 651965, 2013; active = well fitted falling curve with a large enough effect; inconclusive = small, poorly fitted or top-dose-only effect; inactive = no such curve, though single readings can be large or run the other way; note: potency is the fitted concentration of half-maximal effect; the source files actives as falling curves though it sought activators and does not explain the sign; nearly all actives have a fitted effect of over 65% in size
Target sequence (P80244 whole entry, looked up): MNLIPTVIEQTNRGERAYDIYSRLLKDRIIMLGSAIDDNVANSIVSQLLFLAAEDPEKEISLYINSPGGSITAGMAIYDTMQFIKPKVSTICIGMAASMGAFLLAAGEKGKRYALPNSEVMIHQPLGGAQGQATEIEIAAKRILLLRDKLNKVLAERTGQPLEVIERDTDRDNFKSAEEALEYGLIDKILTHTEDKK
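ClpP 10 microg/mL final, pH 8 Tris/KCl buffer with BSA, glycerol, Tween-20; compound pinned in; FRET-FV substrate; RT 20 min; Ex320/Em430; ΔFRET vs ADEP 5.8 microM, DMSO, no enzyme.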
GLP-1R agonist = qHTS of GLP-1 Receptor Agonists | Glucagon-like peptide 1 receptor (Homo sapiens), P43220 | HEK293 GLP-1R CRE-luciferase, luminescence, 4-6 h; cells express a hypersensitive GLP-1R form | Potency, µM (top dose mostly 45.6 µM), for the others: top-dose activation, hits mostly activators | actives 0.007% (n = 380,000) | AID 624172, 2012; note: potency is the fitted concentration of half-maximal effect; % of control where 0% means no effect
D3 ag = qHTS of D3 Dopamine Receptor Agonist: qHTS. D3R DiscoveRx beta-arrestin cells, luminescence, 90 min. max activation, %. actives 0.58% (n = 410,000). AID 652048, 2013; in the data active = max activation above about 30%; note: 0% is about no effect
Target sequence (P35462 whole entry, looked up): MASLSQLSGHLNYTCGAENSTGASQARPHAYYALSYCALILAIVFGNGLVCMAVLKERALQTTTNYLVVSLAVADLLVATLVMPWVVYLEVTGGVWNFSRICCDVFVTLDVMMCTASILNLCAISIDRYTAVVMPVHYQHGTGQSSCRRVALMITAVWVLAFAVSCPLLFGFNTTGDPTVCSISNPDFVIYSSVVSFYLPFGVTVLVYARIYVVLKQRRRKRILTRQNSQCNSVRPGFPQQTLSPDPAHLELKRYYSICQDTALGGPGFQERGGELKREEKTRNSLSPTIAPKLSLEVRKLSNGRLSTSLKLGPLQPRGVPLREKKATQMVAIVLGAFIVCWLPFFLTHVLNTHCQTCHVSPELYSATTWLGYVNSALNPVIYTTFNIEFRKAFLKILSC
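Agonist-mode cell screen: cells plated at 1500/well and incubated overnight at 37 °C, then exposed to library compounds for 90 min at 37 °C. Detection reagent was added for 30–60 min at room temperature, and luminescence was read.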
HEK293 tox = qHTS of GLP-1 Receptor Inverse Agonists: Cytotox Screen; actives 0.13% (n = 410,000); HEK293 cAMP-luciferase reporter cells, luminescence, 24 h; AID 624418, 2012; Potency, µM (doses to about 38.3 µM), for inactives: at the top dose activity change, negative = inhibition, usual class: inhibitors;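 note: loss of luciferase light is scored as toxicity; potency is the fitted concentration of half-maximal effect; % is set by controls: 0 for no effect and ±100 for the full control effect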
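Quantitative HTS format, 1536 wells, 200 cells/uL seeded. Compounds: 23 nL, 24 h, 37 °C. Detection: luciferase reagent, luminescence at 12 min RT; decreased signal taken as cytotoxic.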
DRD3 antagonist = qHTS of D3 Dopamine Receptor Antagonist: qHTS; D(3) dopamine receptor (Homo sapiens), P35462; D3R cells, DiscoveRx beta-arrestin luminescence, antagonist mode; active compounds read low; max response, negative = inhibition, %; actives 2.5% (n = 360,000); in the data active = max response below about -50%; inconclusive = no clear call, values can overlap the other calls; note: % is set by controls: 0 for no effect and ±100 for the full control effect
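Cells plated overnight at 1500 cells/well, then exposed to library compounds with dopamine controls for 90 minutes at 37 degrees C. DiscoveRx reagent added for 30–60 minutes at room temperature; luminescence read, quantitative HTS format.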
GLP1R inv ag = qHTS of GLP-1 Receptor Inverse Agonists (Inhibition Mode); HEK293 GLP-1R CRE-luciferase, luminescence, 24 h; GLP-1R form is constitutively active; actives 1.6% (n = 410,000); Potency, µM (highest dose often 38.3 µM), for the others: at the top dose activity change, negative = inhibition, usual class: inhibitors; Glucagon-like peptide 1 receptor (Homo sapiens), P43220; note: potency is the fitted concentration of half-maximal effect; % is set by controls: 0 for no effect and ±100 for the full control effect; nearly all actives have a fitted effect of over 55% in size
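GLP-1R inverse agonism mode: basal reporter luminescence in engineered HEK293 cells measured after one day of compound exposure at 37 deg C, with a 12 min room-temperature detection step.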
Active calls of the source: *; ? = inconclusive; nt = no result given; [ ] = another dose, or the depositor's remark. Unless noted, calls come from the whole dose curve; as a rule, active = well fitted curve in the direction sought with a large enough effect; inconclusive = small, poorly fitted or top-dose-only effect, or another doubt; inactive = no such curve, though single readings can be large; an effect the other way counts as inactive or inconclusive.

SMILES	ClpP mod	GLP-1R agonist	D3 ag	HEK293 tox	DRD3 antagonist	GLP1R inv ag
O=C(COc1ccc(F)cc1)Nc1ccc(C(=O)OCc2cc(=O)n3nc(C4CC4)sc3n2)cc1	-1%	nt	1	18%	nt	-6%
Cc1ccc(C)c(N2CCN(CC3CCCCC3)CC2)c1	1%	-16%	-14	?	-57*	-30%
CCN1CCN(c2ncc3c(n2)CCN(Cc2ccc(Br)s2)C3)CC1	1%	nt	-19	-18%	nt	3.2µM*
COc1ccc(C(=O)NCC(c2cccs2)S(=O)(=O)c2ccc(F)c(C)c2)cc1 (configuration not stated)	-2%	1%	9	-8%	nt	?
Cc1cccc(OCC(O)CN2CCOCC2)c1 (configuration not stated)	1%	-4%	-3	-14%	-1	16%
Cc1ccccc1CN(C)CCc1ccccn1	-4%	0%	-6	10%	-13	-2%
CCOC(=O)C1CCN(c2c(C(=O)c3ccc(OC)cc3)cnc3ccccc23)CC1	5%	nt	-13	2%	nt	-27%
Cc1cc(N(CCO)CCO)ccc1N=Nc1cc(F)ccc1F	-1%	21%	-8	-4%[0.307 µM]	-74*	4%[0.307 µM]
COc1ccc(C2C=C(c3ccccc3)Nc3nc(NC(=O)/C=C/c4ccc(Cl)cc4)nn32)cc1 (configuration not stated)	-13%	nt	5	73%	nt	21%
CCCOc1ccc(NC(=O)CC2C(=O)N(c3ccc(OC)cc3)C(=O)N2CCc2ccncc2)cc1 (configuration not stated)	0%	nt	1	-4%	nt	-6%
COC(=O)c1[nH]c2ccccc2c1NC(=O)CN1CCN(C/C=C/c2ccccc2)CC1	22µM*	7%	-12	?	?	?
CCOC(=O)N1CCC(NC(=O)CSCc2nc(-c3ccc(OC)c(OC)c3)oc2C)CC1	8.9µM*	0%	-15	8%	?	0%
CCCCCc1c(CC)ncn1CCc1ccccc1OC	-3%	-1%	-13	-21%	-19	?
N/C(CCS(=O)(=O)c1ccc(Cl)cc1)=N\OC(=O)c1ccccc1C(F)(F)F	nt	31%	4	10µM*	-6	?
O=C(NCCN1CCC(n2c(=O)[nH]c3ccccc32)CC1)c1ccc(C(F)(F)F)cc1C(F)(F)F	-1%	-3%	-15	1%	-92*	-27%
Nc1ccc2c(c1)C(=O)N(CCCCCC(=O)O)C2	16µM*	-9%	0	1%	7	25%
CCn1c2ccccc2c2cc(CNCCCN3CCOCC3)ccc21	1%	-4%	-8	?	-100*	?
CC(=O)Nc1ccc(Nc2cc(C)nc3c(-c4ccc(Cl)cc4)c(C)nn23)cc1	28µM*	2%	2	-18%	11	?
COc1ccccc1C(=O)NC1=NC(c2ccc(Br)cc2)CC(=O)N1 (configuration not stated)	32µM*	nt	2	-4%	nt	1%
COc1cc2nc(Nc3ccc(C)c(Cl)c3)nc(N)c2cc1OC	nt	0%	-9	?	12	3.2µM*
NS(=O)(=O)c1ccc(NNC(=O)c2ccc(Br)o2)c([N+](=O)[O-])c1	-3%	7%	-17	-7%	-65*	-24%
O=C(CC1C(=O)N(c2ccccc2)C(=O)N1Cc1ccc2c(c1)OCO2)Nc1ccccc1 (configuration not stated)	-1%	nt	5	3%	nt	19%
O=C1NC(c2ccccc2Cl)Nc2ccccc21 (configuration not stated)	25µM*	-8%	9	-20%	11	-26%
Cc1nc(N2CCN(c3ccccn3)CC2)c2c(C)c(C(=O)Nc3c(F)cc(F)cc3Br)sc2n1	4%	-5%	39*	-1%	40	4.5µM*
Cc1cc2oc(=O)cc(CN(C)Cc3ccccc3)c2cc1C	-5%	3%	-6	2%	-19	11%
SMILES	ClpP mod	GLP-1R agonist	D3 ag	HEK293 tox	DRD3 antagonist	GLP1R inv ag
O=C(NN1C(=O)NC2(CCCCC2)C1=O)c1ccc(-c2ccc([N+](=O)[O-])cc2)o1	-3%	2%	1	1%	1	?
CNCCCOc1ccc(C)cc1Br	0%	-14%	-8	?	-53*	-22%
COc1ccc(CCNc2ncnc3c2c(-c2ccccc2)cn3-c2ccc(F)cc2)cc1OC	?	nt	17	-5%	nt	?
OCC(O)C[n+]1cccc(Br)c1 (configuration not stated)	0%	nt	nt	nt	nt	nt
Cc1cc(C2C(C#N)=C(N)Oc3n[nH]c(C)c32)c(C)s1 (configuration not stated)	18µM*	-28%	-3	-3%	-16	-24%
O=[N+]([O-])c1ccc(N/N=C/C=C/c2ccco2)cc1	1%	-3%	-20	44%	-57*	-61%
CCCS(=O)(=O)c1nc(S(=O)(=O)c2ccc(C)cc2)c(N2CCN(CC)CC2)s1	-2%	4%	-19	-2%	-109*	-21%
Cc1cc2oc(=O)c(CC(=O)O)c(C)c2c2occ(-c3ccc(F)cc3)c12	28µM*	nt	-3	2%	nt	?
CC(Nc1oc(-c2ccc(COc3ccc(Cl)cc3)o2)nc1C#N)c1ccccc1 (configuration not stated)	?	nt	5	-10%	nt	-8%
COC(=O)c1ccc(Cn2c(SCc3ccc(F)cc3)nc3ccncc32)cc1	-3%	nt	0	-5%	nt	-10%
Cc1ccccc1C(=O)Nc1nnc(SCc2cc(=O)c3c(C)ccc(C)c3[nH]2)s1	-4%	nt	-10	1%	nt	2%
C[C@@H]1CN([C@@H](C)CO)C(=O)CCCn2cc(nn2)CO[C@H]1CN(C)S(=O)(=O)c1ccc2c(c1)OCCCO2	1%	1%	0	2%	1	0%
Cc1cc(F)ccc1-c1cc(C(=O)Nc2ccc(F)cc2)[nH]n1	2%	0%	-22	3%	-58*	-17%
CCOC(=O)c1ccccc1NC1(c2ccc(OC)cc2)C(=O)c2ccccc2C1=O	2%	nt	9	-17%	nt	?
Cc1cc(C)n(C(=O)c2ccc(NC(=O)C3COc4ccccc4O3)cc2)n1 (configuration not stated)	35µM*	-7%	5	-9%	24	0%
COCc1c(C(=O)N2CCN(CCOc3ccccc3)CC2)oc2ccccc12	6%	16%	88*	-1%	-7	?
COC(=O)c1ccc(OCC2c3cc(OC)c(OC)cc3CCN2C(=O)Cc2ccccc2)cc1 (configuration not stated)	-3%	?	7	-5%	nt	-4%

Source: PubChem (National Center for Advancing Translational Sciences (NCATS))
